outcome, Potency and max activation data for nine molecules are collected here from PubChem BioAssay (Tox21).

Test [1] can be described thus: Caspase-3/7 induction in CHO-K1 cells by small molecules, qHTS assay (AID 1346980). Further: on the % scale 0 is the no-effect control and ±100 the full control effect; nearly all actives have a fitted effect of over 15% in size. In outline: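 Wild-type CHO-K1 cells exposed to compounds for 17hr at 37 C, 5% CO2. Caspase-3/7 activity then measured by Caspase-Glo 3/7 luminescence after 30min at room temperature.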
For orientation: Quantitative high-throughput screening tests each substance at several concentrations.

Test [2] can be described thus: Caspase-3/7 induction in HepG2 cells by small molecules, qHTS cell viability counter screen (AID 1346981). Further: series mostly up to about 92 µM; on the % scale 0 is the no-effect control and ±100 the full control effect; nearly all actives have a fitted effect of over 30% in size. In outline:
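Treatment of HepG2 cells with DMSO-delivered compounds ran 16 hr at 37 C following a 5-hr pre-incubation of 2,000 cells/well. CellTiter-Fluor fluorescence, read after 1 hr, served as the viability measure in a qHTS format.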

The target of test [3] is Nuclear receptor subfamily 1 group I member 2 (Homo sapiens) (UniProt O75469). Nature of the test: Human pregnane X receptor (PXR) small molecule agonists, qHTS assay (AID 1346982). Further: nearly all actives have a fitted effect of over 35% in size. Further: potency means the concentration at half of the fitted maximal effect. On activation: on the % scale 0 is the no-effect control and ±100 the full control effect. Put shortly: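 Stable HepG2 line reporting PXR-mediated CYP3A4 expression via luciferase. Treatment: 24 hr with compounds in DMSO at 37 C. Detection: ONE-Glo luminescence.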
For test [4], the target named is Acetylcholinesterase (Homo sapiens) (UniProt P22303). Nature of the test: Acetylcholinesterase (AChE) small molecule antagonists: colormetric cell-based qHTS assay (AID 1347395; calls by dose curve; further: on the % scale 0 is the no-effect control and ±100 the full control effect; nearly all actives have a fitted effect of over 30% in size). Put shortly:
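After overnight attachment at 37 C, SH-SY5Y cells get 30 min compound exposure; detection cocktail (acetylthiocholine, DTNB) then incubates 90 min at 37 C, and absorbance reflects AChE-generated thiocholine.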

For test [5] the target is unchanged. As to the kind of experiment: Acetylcholinesterase (AChE) small molecule antagonists: enzyme-based qHTS assay (AID 1347397; calls by dose curve; further: on the % scale 0 is the no-effect control and ±100 the full control effect; nearly all actives have a fitted effect of over 55% in size). As to conditions: Potency: AChE enzyme activity inhibition. In outline:
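Colorimetric DTNB read-out of thiocholine released from acetylthiocholine by recombinant human AChE (50 mU/mL as dispensed). Compounds were preincubated 30 min at RT before substrate/DTNB addition, with a 10 min RT reaction.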

For test [6] the target is unchanged. Nature of the test: Acetylcholinesterase (AChE) small molecule antagonists: fluorescence cell-based qHTS assay (AID 1347398; calls by dose curve; further: on the % scale 0 is the no-effect control and ±100 the full control effect; nearly all actives have a fitted effect of over 50% in size). As to conditions: Potency: AChE activity. In outline:
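SH-SY5Y, 2,000 cells/well, attached overnight; cmpd 30 min 37 C; acetylthiocholine/Thiolite Green cocktail 40 min RT; fluorescence Ex/Em 490/520 nm.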

The target of test [7] is Cytochrome P450 2D6 (Homo sapiens) (UniProt P10635). As to the kind of experiment: Cytochrome P450 Family 2 Subfamily D Member 6 (CYP2D6) small molecule antagonists: luciferase reporter qHTS assay (AID 1671196). Further: nearly all actives have a fitted effect of over 50% in size. Further: potency means the concentration at half of the fitted maximal effect. Put shortly: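 Chemicals tested for interference with CYP2D6 activity; proluciferin substrate, NADPH regeneration, 1 h at room temperature, luminescent detection.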
(In a reporter assay the amount or activity of a reporter protein is the signal.)

Test [8] concerns the target Cytochrome P450 2C19 (Homo sapiens) (UniProt P33261). Nature of the test: Cytochrome P450 Family 2 Subfamily C Member 19 (CYP2C19) small molecule antagonists: luciferase reporter qHTS assay (AID 1671197). Further: nearly all actives have a fitted effect of over 65% in size. Further: potency means the concentration at half of the fitted maximal effect. Put shortly:
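Quantitative high-throughput screen of the Tox21 library using CYP2C19 with proluciferin substrate. Reaction: NADPH regeneration, 37C, 1 h, after 10 min compound preincubation at room temperature. Readout: luminescence.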

The target in test [9] is Cytochrome P450 2C9 (Homo sapiens) (UniProt P11712). Nature of the test: Cytochrome P450 Family 2 Subfamily C Member 9 (CYP2C9) small molecule antagonists: luciferase reporter qHTS assay (AID 1671198). Further: nearly all actives have a fitted effect of over 50% in size. Further: potency means the concentration at half of the fitted maximal effect. In outline:
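P450-Glo proluciferin substrate with CYP2C9 enzyme; 10 min RT preincubation, then NADPH regeneration 1 h at 37C; luciferin detection reagent 20 min RT, luminescence in relative luminescence units.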

The target in test [10] is Cytochrome P450 1A2 (Homo sapiens) (UniProt P05177). As to the kind of experiment: Cytochrome P450 Family 1 Subfamily A Member 2 (CYP1A2) small molecule antagonists: luciferase reporter qHTS assay (AID 1671199). Further: nearly all actives have a fitted effect of over 50% in size. Further: potency means the concentration at half of the fitted maximal effect. In outline: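 Read-out is luminescence from luciferin detection reagent (20 min) proportional to CYP1A2 activity; compounds in DMSO preincubated 10 min with enzyme and proluciferin substrate, then NADPH regeneration solution, 1 h, room temperature.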

Test [11] has as its target Voltage-gated inwardly rectifying potassium channel KCNH2 (Homo sapiens) (UniProt Q12809). As to the kind of experiment: Human Ether-a-go-go-Related Gene (hERG) channel small molecule antagonists: fluorescence cell-based qHTS assay (AID 1671200). In outline: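 In this thallium-flux screen, overnight-cultured U2OS cells bearing the channel are dye-loaded in darkness for an hour, rested 10 min at room temperature, and then monitored kinetically at 480/540 nm for two minutes post-stimulus.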
For orientation: hERG is a cardiac potassium channel; its block is linked to QT prolongation.

The target in test [12] is Cytochrome P450 3A4 (Homo sapiens) (UniProt P08684). Nature of the test: Cytochrome P450 Family 3 Subfamily A Member 4 (CYP3A4) small molecule antagonists: luciferase reporter qHTS assay (AID 1671201). Put shortly: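 CYP3A4 activity was followed with a P450-Glo proluciferin substrate. Test compounds in DMSO were preincubated 10 min; NADPH regeneration then ran 1 h, and light output was read 20 min after detection reagent.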

The target of test [13] is Acetylcholinesterase (Homo sapiens) (UniProt P22303). Nature of the test: Acetylcholinesterase (AChE) small molecule antagonists: enzyme-based qHTS assay with human liver microsomes (AID 1347399; calls by dose curve; further: on the % scale 0 is the no-effect control and ±100 the full control effect; nearly all actives have a fitted effect of over 60% in size). The conditions noted are these: Potency: qHTS inhibition. Put shortly:
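Recombinant human AChE (50 mU/mL in the enzyme mix) and human liver microsomes (0.25 mg/mL final) were preincubated with compound and NADPH (0.25 mg/mL final) for 30 min at 37 C. Acetylthiocholine/DTNB was then added; thiocholine was read colorimetrically after 10 min at room temperature.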

For test [14], the target named is Nuclear receptor subfamily 1 group I member 2 (Rattus norvegicus) (UniProt Q9R1A7). Nature of the test: Rat pregnane X receptor (rPXR) activation by small molecules, qHTS assay (AID 1346983). Further: on the % scale 0 is the no-effect control and ±100 the full control effect; nearly all actives have a fitted effect of over 20% in size. As to conditions: rPXR luciferase reporter cells, One-Glo luminescence, 24 h; stronger effect = higher value. Put shortly: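 Cell-based rPXR activation assay: rPXR cells, 2,000 per well, rested 5hr at 37 C, then exposed to compounds in DMSO for 24 hr at 37 C. Luciferase activity read by One-Glo luminescence after 30 min at room temperature.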

Test [15] has as its target Nuclear receptor subfamily 1 group I member 2 (Homo sapiens) (UniProt O75469). Nature of the test: CYP3A4 induction through human pregnane X receptor (PXR) by small molecules, qHTS assay (AID 1346984). Further: on the % scale 0 is the no-effect control and ±100 the full control effect; nearly all actives have a fitted effect of over 40% in size. In outline:
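After 24 h at 37C with compound, DPX-2 cells (HepG2, co-transfected PXR response element and CYP3A4 promoter-luciferase) got 3uM final P450-Glo Luciferin-IPA for 3 h; One-Glo luminescence followed.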

Test [16] has the same target. As to the kind of experiment: Human pregnane X receptor (PXR) activation by small molecules, qHTS assay (AID 1346985). Further: potency means the concentration at half of the fitted maximal effect; nearly all actives have a fitted effect of over 40% in size. Put shortly: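 DPX-2 cells (HepG2 co-transfected with a PXR response element and a CYP3A4-promoter luciferase construct) were seeded at 2,000 per well, rested 5 hr at 37C, then exposed to DMSO-dissolved compounds for 24 hr. Activation was read as luciferase luminescence.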

Values joined by “and” are separate entries in the source; they are usually repeats but may differ in a detail not shown here. Equal values may be shown once. Inconclusive results are not listed. More than one record can exist for a structure, and the calls need not agree. Active and inactive are the calls of the source. Unless noted, the call rests on the fitted dose curve; in most records, active means well fitted curve in the direction sought with a large enough effect in the repeat runs; inconclusive means weak or mixed curves; inactive means no such curve, though single readings can be large; an effect the other way counts as inactive or inconclusive.

Acetylcholinesterase (Homo sapiens), sequence (P22303 whole entry, looked up): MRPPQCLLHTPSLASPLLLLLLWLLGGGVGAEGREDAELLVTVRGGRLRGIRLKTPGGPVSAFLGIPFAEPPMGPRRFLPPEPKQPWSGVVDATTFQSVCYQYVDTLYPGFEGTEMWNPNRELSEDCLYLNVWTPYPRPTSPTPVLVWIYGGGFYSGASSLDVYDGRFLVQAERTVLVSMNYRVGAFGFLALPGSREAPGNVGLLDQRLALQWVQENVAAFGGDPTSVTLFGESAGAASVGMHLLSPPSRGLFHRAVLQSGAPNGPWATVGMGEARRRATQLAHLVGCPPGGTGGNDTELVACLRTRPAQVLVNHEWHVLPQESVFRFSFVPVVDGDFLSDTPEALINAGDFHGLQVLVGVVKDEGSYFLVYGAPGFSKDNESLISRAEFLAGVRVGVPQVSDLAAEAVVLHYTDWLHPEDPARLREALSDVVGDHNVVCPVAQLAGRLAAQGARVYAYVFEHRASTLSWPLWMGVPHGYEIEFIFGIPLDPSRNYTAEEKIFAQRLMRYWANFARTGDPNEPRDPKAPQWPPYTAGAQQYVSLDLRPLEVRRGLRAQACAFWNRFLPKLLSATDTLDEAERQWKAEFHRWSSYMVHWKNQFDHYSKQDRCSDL
Cytochrome P450 2C9 (Homo sapiens), sequence (P11712 whole entry, looked up): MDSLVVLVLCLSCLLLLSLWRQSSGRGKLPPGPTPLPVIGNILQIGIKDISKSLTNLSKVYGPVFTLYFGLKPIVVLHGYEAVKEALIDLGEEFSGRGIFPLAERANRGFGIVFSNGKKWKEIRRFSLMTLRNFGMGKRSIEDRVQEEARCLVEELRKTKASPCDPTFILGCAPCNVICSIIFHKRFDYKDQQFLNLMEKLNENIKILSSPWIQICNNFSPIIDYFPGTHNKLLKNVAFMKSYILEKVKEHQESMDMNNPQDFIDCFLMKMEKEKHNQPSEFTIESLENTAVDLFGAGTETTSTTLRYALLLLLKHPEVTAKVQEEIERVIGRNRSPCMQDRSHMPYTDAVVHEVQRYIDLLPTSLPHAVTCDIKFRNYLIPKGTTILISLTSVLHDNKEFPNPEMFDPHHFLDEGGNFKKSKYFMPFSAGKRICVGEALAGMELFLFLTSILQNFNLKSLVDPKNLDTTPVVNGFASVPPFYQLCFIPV
Cytochrome P450 2C19 (Homo sapiens), sequence (P33261 whole entry, looked up): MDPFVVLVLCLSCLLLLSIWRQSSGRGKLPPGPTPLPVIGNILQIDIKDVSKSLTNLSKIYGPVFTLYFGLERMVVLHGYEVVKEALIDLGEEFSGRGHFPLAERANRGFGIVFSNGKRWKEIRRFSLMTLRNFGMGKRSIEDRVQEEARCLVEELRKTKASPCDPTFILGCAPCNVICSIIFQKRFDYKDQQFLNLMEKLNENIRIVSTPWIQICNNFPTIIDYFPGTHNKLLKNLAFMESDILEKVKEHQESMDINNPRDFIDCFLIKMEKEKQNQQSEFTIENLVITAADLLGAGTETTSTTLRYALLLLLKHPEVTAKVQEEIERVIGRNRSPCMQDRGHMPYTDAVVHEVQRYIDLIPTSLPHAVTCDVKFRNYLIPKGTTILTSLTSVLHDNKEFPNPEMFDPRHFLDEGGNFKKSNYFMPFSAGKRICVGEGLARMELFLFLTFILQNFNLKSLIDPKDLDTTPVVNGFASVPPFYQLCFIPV
Cytochrome P450 1A2 (Homo sapiens), sequence (P05177 whole entry, looked up): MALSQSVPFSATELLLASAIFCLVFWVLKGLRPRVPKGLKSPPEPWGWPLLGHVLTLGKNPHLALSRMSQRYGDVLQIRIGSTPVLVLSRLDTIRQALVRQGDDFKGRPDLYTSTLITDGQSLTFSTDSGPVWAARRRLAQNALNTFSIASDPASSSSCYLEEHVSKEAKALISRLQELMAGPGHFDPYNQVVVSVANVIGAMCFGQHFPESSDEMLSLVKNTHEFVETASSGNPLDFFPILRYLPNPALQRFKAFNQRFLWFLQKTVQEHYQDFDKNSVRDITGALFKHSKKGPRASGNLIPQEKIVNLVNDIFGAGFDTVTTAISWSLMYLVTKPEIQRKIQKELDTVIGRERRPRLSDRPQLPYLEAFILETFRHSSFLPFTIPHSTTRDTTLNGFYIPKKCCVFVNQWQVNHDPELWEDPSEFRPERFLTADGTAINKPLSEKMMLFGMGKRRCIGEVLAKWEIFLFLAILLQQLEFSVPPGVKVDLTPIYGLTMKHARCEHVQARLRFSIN
Cytochrome P450 3A4 (Homo sapiens), sequence (P08684 whole entry, looked up): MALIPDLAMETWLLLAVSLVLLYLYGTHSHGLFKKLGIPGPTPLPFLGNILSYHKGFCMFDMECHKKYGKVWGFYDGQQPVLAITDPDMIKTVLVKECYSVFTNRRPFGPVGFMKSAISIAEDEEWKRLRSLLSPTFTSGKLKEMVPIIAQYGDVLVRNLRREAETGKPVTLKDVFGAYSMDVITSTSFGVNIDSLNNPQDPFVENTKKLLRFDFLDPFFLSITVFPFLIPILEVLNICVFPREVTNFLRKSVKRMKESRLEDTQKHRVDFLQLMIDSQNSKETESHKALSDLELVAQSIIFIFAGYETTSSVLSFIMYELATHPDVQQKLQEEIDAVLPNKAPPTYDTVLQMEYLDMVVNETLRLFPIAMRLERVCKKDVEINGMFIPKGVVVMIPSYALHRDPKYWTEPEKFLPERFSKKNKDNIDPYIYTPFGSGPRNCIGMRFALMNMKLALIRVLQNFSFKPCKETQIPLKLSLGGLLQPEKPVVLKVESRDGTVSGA
Cytochrome P450 2D6 (Homo sapiens), sequence (P10635 whole entry, looked up): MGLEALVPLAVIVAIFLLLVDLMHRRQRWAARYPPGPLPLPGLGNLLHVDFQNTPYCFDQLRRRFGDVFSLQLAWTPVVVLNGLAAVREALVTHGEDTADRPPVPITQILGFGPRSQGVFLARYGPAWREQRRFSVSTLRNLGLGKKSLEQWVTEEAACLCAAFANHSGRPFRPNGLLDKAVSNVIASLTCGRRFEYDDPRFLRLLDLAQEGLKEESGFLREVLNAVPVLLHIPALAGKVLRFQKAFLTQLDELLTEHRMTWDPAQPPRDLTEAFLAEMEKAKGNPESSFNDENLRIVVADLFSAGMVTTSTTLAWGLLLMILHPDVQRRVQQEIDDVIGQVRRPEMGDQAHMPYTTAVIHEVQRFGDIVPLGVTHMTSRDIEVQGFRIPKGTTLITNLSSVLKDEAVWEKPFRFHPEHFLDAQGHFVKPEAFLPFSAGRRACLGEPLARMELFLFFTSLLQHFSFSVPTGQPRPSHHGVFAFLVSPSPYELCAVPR
Voltage-gated inwardly rectifying potassium channel KCNH2 (Homo sapiens), sequence (Q12809 whole entry, looked up): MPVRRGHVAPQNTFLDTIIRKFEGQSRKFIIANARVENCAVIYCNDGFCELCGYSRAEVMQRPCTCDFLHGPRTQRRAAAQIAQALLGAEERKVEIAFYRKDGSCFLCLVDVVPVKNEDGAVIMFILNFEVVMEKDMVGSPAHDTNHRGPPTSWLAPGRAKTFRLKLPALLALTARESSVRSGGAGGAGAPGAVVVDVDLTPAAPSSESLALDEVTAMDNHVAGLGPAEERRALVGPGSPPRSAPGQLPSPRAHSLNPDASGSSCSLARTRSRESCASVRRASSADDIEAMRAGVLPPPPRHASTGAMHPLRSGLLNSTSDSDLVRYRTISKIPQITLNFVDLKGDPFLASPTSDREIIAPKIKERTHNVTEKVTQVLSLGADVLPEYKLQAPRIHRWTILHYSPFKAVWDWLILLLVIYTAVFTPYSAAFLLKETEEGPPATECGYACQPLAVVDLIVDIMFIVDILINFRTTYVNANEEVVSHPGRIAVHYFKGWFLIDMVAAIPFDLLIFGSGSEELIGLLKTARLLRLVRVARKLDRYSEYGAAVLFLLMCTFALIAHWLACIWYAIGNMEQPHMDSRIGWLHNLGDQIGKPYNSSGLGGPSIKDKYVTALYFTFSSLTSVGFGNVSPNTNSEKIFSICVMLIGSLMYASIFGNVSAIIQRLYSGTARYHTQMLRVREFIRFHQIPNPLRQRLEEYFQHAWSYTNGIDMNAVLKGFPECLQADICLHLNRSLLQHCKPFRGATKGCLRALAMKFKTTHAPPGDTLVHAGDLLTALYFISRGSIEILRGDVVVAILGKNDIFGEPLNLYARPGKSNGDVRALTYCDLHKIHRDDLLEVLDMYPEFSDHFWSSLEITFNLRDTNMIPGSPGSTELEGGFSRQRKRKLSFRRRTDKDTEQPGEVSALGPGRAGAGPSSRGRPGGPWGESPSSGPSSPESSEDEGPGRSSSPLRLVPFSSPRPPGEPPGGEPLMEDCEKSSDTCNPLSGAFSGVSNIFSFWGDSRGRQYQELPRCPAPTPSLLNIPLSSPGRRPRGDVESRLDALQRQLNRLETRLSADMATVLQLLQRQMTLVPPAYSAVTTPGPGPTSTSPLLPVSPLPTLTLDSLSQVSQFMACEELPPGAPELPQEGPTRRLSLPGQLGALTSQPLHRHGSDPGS
Nuclear receptor subfamily 1 group I member 2 (Homo sapiens), sequence (O75469 whole entry, looked up): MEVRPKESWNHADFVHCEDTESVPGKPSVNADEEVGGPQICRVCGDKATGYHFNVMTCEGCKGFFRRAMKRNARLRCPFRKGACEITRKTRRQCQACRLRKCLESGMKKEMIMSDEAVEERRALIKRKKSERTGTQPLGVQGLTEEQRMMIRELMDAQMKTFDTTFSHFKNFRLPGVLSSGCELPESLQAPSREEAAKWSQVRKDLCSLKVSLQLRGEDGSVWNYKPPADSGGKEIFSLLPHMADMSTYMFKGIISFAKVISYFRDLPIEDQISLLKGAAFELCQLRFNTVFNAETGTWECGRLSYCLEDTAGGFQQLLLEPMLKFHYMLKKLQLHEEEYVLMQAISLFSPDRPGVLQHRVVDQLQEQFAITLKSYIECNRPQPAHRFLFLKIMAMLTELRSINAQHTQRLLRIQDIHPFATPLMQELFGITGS

Consider `CCCN(CCC)N=O`, for which the outcome in [1] was inactive. Also, the Potency entry in test [2], in [3], in test [4], in test [5], in test [6] and in test [7] was “inactive” throughout. In addition, the Potency entry in test [8], in test [9], in [10], in test [11] and in test [12] was “inactive” throughout.

Consider `c1ccc(OP(Oc2ccccc2)Oc2ccccc2)cc1`, for which the molecule was called inactive in test [1]. For the same molecule, the Potency result in [2], in test [3], in test [4], in test [5], in test [6] and in [13] was “inactive” throughout. In addition, the Potency result in test [12] was “inactive”.

Turning to `[N-]=[N+]=[N-]`, the outcome in test [1] was inactive. The Potency entry in test [2], in test [3], in test [4], in test [5], in test [6] and in test [11] was “inactive” each time. In [12], the Potency entry is “inactive”. In addition, the Potency was 38.6 µM (active) and inactive in test [7]; 24.4 µM (active) and 50.2 µM (active) in test [8]; 38.6 µM (active) and 35.6 µM (active) in [9]; 43.3 µM (active) and inactive in test [10].

Consider `O=c1ccc(=O)[nH][nH]1`, for which, in [1], the outcome was inactive. Moreover, the Potency entry in [2], in [3], in [4], in [5], in test [6] and in test [13] was “inactive” in each case. Besides, the Potency entry in [8], in [10], in [11] and in test [12] was “inactive” each time.

For the molecule `Nc1ccc(Br)cc1`, in test [1], the result was inactive. In addition, the Potency result in test [2], in test [3], in [4], in test [5], in [6] and in test [13] was “inactive” each time. Further, in [11], the Potency entry was “inactive”. In addition, the Potency in [8] was 50.2 µM (active) and 39.9 µM (active); in test [10], 44.8 µM (active).

Turning to `CC(C)=C[C@@H]1[C@@H](C(=O)OCc2coc(Cc3ccccc3)c2)C1(C)C`, the result in [1] and in test [15] was inactive. Moreover, the Potency result in test [2], in test [4], in test [5], in test [6], in test [13] and in test [11] was “inactive” throughout. The Potency entry in test [12] was “inactive”. In addition, the Potency in test [3] is 13.7 µM (active); in test [16], 22.4 µM (active); in test [8] it was 10 µM (active) and 4.36 µM (active); in test [9], 1.42 µM (active) and 5.49 µM (active); in test [10], 27.5 µM (active). Further, in [14], the max activation is 12.4% (inactive).

As for `CCN(CC)CCO`, in test [1], the call was inactive. Further, the Potency result in [2], in test [3], in test [4], in test [5], in test [6] and in test [13] was “inactive” each time. Besides, the Potency entry in test [7], in [8], in [9] and in test [12] was “inactive” each time.

For `CC(Oc1ccc(Cl)cc1Cl)C(=O)O` (stereo unspecified), the result in test [1] was inactive. Also, the Potency result in test [2], in test [3], in test [4], in test [5], in [6] and in test [13] was “inactive” throughout. The Potency result in test [11] and in [12] was “inactive” in each case. The Potency in test [8] was 35.7 µM (active).

Turning to `Cc1cccc([N+](=O)[O-])c1`, the outcome in test [1] was inactive. Also, the Potency entry in test [2], in [3], in test [4], in [5], in test [6] and in [7] was “inactive” in each case. Also, the Potency entry in test [8], in test [9], in test [10], in test [11] and in [12] was “inactive” each time.
